From paper PMC13494018

B1: d1r7_design_ppi_393_dldesign_0_cycle1_af2pred (protein)
chain: EKLHPQAVAALKAQARNAAKLDPETMKKMAENVAKLVTLLSPAKAKEAEKVKELLLKAAEAKKKGAGEETLKALVEEAAKVIAE
B2: d1r7_design_ppi_640_dldesign_0_cycle1_af2pred (protein)
chain: AQQAVQQTQKVVDETKEVYERAKKEGSPEVAEKLKELLAQAQNNLQMAQAGGAEAAQLMYQNAKKIYEEAKKYAEEEIKKEKE
B3: d1r7_design_ppi_396_dldesign_0_cycle0_af2pred (protein)
chain: SSPVEQAMKVIEKYMKELAKVVGQEKADAAKNLLFGALAKGVHAGVEAAKAELQAAAKEIQKEIKDPEAQKIIQEATKEAIKELE
B4: d1r7_design_ppi_682_dldesign_0_cycle1_af2pred (protein)
chain: ATAEQIQQVKNYAKAAIQAVKNAAASDKAEALAVAKIFADALLKQGKLTTPEAAKEAEKAAKEILATAKALAA
B5: d1r7_design_ppi_562_dldesign_0_cycle1_af2pred (protein)
chain: SEKAEKLKKETLEKAEKAVKEAEASPDPKEGIKILSEAAREAARAAAESPEAGSAALALTVSAMEEFAAKARA
B6: d1r7_design_ppi_815_dldesign_0_cycle0_af2pred (protein)
chain: MEDLEELLRLIAEAQRALKTDAEEGIKLAEEAAKKAEELGLEKAAKLLKEAAKAAKTDAEEGIRLLNQAATQAAREYSEK
B7: d1r7_design_ppi_733_dldesign_0_cycle0_af2pred (protein)
chain: MEEALKALEEAEEAAREAGDEESAEILEKAREEVKAGTPSEGALTVARAAAEAVARARAAGNEDLADRVRALANRAIAALSRAAIA
B8: d1r7_design_ppi_302_dldesign_0_cycle1_af2pred (protein)
chain: SPVAAQAEALRDAAVAVAKTGNPEAAAAAAHAAVAQMNRLALAHPEENATASSEAVATLEEVDRLRAAQRAAAG
B9: d1r7_design_ppi_290_dldesign_0_cycle0_af2pred (protein)
chain: SAEAAEAEAAAARELAREMYALTPEEAAERMTALFLESPGRALRAATELVRAEGPAALPLAQAWLRAGVAAAQAA
B10: d1r7_design_ppi_529_dldesign_0_cycle1_af2pred (protein)
chain: DELEKAIKEAEKYIEELKKTIKEGVKNPEEALKLAEEAEKEGEKAAALGIVGAGVGQLAKAAAQALRNKIAA
B11: d1r7_design_ppi_733_dldesign_0_cycle1_af2pred (protein)
chain: VEEALKALEEAAKAAKEAGDEESAKILKEALEKVKAGTPAEGALTIAEKSAEAVKRALEKGNEELAEKILKLGQKAIAALSKAAIA
B12: d1r7_design_ppi_420_dldesign_0_cycle1_af2pred (protein)
chain: MTKAEVVAEAIAVAKEAAKIAKANKESPEVQELQKKALDLAFKALASNDAAEAQKYAEKAKEVKKELEKKAKEL
B13: d1r7_design_ppi_29_dldesign_0_cycle1_af2pred (protein)
chain: SAATAVALAQAAITFGRSALAAAERAPPERGAKILEAAAEILTAAAAQAPALAAETQALAAEARERAAELAAAAAA
B14: d1r7_design_ppi_609_dldesign_0_cycle0_af2pred (protein)
chain: SELAEQALAAAESLIAEALRAAAEDPARAARLFASAKAVAEALKKIDPKLGEELLKKVEAAEAEAKAAIA
B15: d1r7_design_ppi_446_dldesign_0_cycle1_af2pred (protein)
chain: GEAARNAEEIFADSRERARALAAEYRASGDPADLAIAAELEEALARAEEEGPAGGVRLIILTDGILQARAAAAA
B16: d1r7_design_ppi_241_dldesign_0_cycle0_af2pred (protein)
chain: SELEARGERIKREAEELRRRAEASTDAEEALAYATELVALAAEAAALGDSEAASVAVRAAAAAHAHAQALRA
B17: d1r7_design_ppi_24_dldesign_0_cycle0_af2pred (protein)
chain: SELGAILDRASEVSKRAVEVEKKAKEKGLEEALELAREALKEVQAALSLIAKGGDLADAQAKLEEGEKLLEEAEKKLKEE
B18: d1r7_design_ppi_702_dldesign_0_cycle0_af2pred (protein)
chain: SAEKETNLANAKGYLALAKAYTKGATYYATKEGDLEKAKELYEKAKEASKLAIEAAAKAGPEAAAKAKAEADEIDKENEKALKEAE
B19: d1r7_design_ppi_719_dldesign_0_cycle1_af2pred (protein)
chain: SGAQAAVAAAQANLRQAKQLLEEGDYEGALGHIKLAKLAADAAKKQATAAGDQAAIDQATALQKEAEELEKEAKKALE
B20: d1r7_design_ppi_855_dldesign_0_cycle1_af2pred (protein)
chain: SAAAAQARAVANTAAAAAKQGVPAEEVVALVEGAAKTLAGDPAALQAMIDTLAELAKASTPEAAATLNKAAEAVKKVLA
B21: d1r7_design_ppi_493_dldesign_0_cycle0_af2pred (protein)
chain: SMLKEKEEAEKKRERVEKLIKEAEEAAKEAEKIDPVSGRGLRGMVEAARRLMEEGNLEAAEKLAQVALDAAAGLAAAA
B22: d1r7_design_ppi_77_dldesign_0_cycle1_af2pred (protein)
chain: SAVEDAANAIWEAAKAMAKAVPEAAATVDKLAREAVRALMLGDYEKAAKIVKEMAKAVAKADPKAAKKAEELAKKTVAKIKAA
B23: d1r7_design_ppi_252_dldesign_0_cycle1_af2pred (protein)
chain: VKEEAVALAKEAAALAREAAELLAPDPLLAAQAQRLAERAEELAERAKAASEEEAKELLEEARVLLAQAELLLTIARQR
B24: d1r7_design_ppi_270_dldesign_0_cycle1_af2pred (protein)
chain: SMEKALEYLEKAKKSLEEGDKAKAAGDKARALGYYQLAAAYAKSAAHLAKDNPELAKEAKELEKEAKAKLAEVRAA
B25: d1r7_design_ppi_719_dldesign_0_cycle0_af2pred (protein)
chain: SGAKAAIAAAKHNIKQAKKLLEEGDVEGALGHIKLAELATKAAEAEAKAAGDKEALKKAEELKKEVEELKKEAEKKKK
B26: d1r7_design_ppi_304_dldesign_0_cycle0_af2pred (protein)
chain: AAEAAAAAAATARASAAMAAFARRRLEEGAAAGPEALARAVAELEALAAHADPAIGAALRAALAATLAALAAAA
B27: d1r7_design_ppi_74_dldesign_0_cycle1_af2pred (protein)
chain: AKEKAEELYKKFSEEINKSLALLGKAGLAAVEDPAKGAELFKKAKAELEEAKKYAKKLEELDPELGKKAKAELKKVQDLYDGTYKANV
B28: d1r7_design_ppi_538_dldesign_0_cycle0_af2pred (protein)
chain: MEEVKKKAEEAKKEIEKLYEEALKYAKEGDIEKAAEYISKMREKGLEAAEEVPELAEEILAYTGRKALEALLELGKASL
B29: d1r7_design_ppi_855_dldesign_0_cycle0_af2pred (protein)
chain: SAAAAQARAVARMAAAAAESGVDAAEVLAVVTGAAQQLAADPAALQAMLDTLTALAAASTPEAAAVLAAAAAAVAAVLA
B30: d1r7_design_ppi_71_dldesign_0_cycle1_af2pred (protein)
chain: DYAAQQLALTTRAQEVAERAKKAGKELGNPEEAKKIQQLASLAQALAINPATFPQAEKKLEEAEKRAKKLEKKAKE
B31: d1r7_design_ppi_806_dldesign_0_cycle1_af2pred (protein)
chain: AKEEALRTLKSAAELAKVAADIAANVDPELAKKAKELAEKAKKLAEEAKKASEEEAKKLLEEGKKLLEEVRALTAEVARLAVAA
B32: d1r7_design_ppi_351_dldesign_0_cycle0_af2pred (protein)
chain: EELEEKKKKAIELLKKAKEKAEKIGDTAVAAAAENAIKAIEAGNLEAAISNARLAKAIAAEDPALKEAAELAKKALEELEEAKKLAEA
B33: d1r7_design_ppi_522_dldesign_0_cycle1_af2pred (protein)
chain: DPNEKARQLMNDAFQQATKLRAAGAANPATAAQDTAQGVQAVNEAKKKAAELASPEYAGKIEEMAKQLTSIISV
B34: d1r7_design_ppi_300_dldesign_0_cycle0_af2pred (protein)
chain: MQVMLDAGEYLAKALKATGLEEAKEMAEEVLKAMKEAASLSPEEAESILGELMRKTIAKTGVVGAQAAALAYAHLAELKAA
B35: d1r7_design_ppi_677_dldesign_0_cycle0_af2pred (protein)
chain: VEEKIRGIEEAGRLGAEASPELAAEIEAFTKRAVEAARASGDEAVAGAALQAASLALIGAAWYAVDPEKGAAVLARARARLEALIA
B36: d1r7_design_ppi_147_dldesign_0_cycle1_af2pred (protein)
chain: AAAAAKATAKQIAAIAEEAIAKVKAATPEEAKKIAAEANQQIRALAAAAAAAHPEVAAAVAAAATAAIQRVLSTAIEVVSA
B37: d1r7_design_ppi_628_dldesign_0_cycle1_af2pred (protein)
chain: AEALLKEAEEVKARAAELAATGPEGIVEAAKLVAEMRRKGVENPEVRERVDALYREASAEIARQQRAWIAQQAAAR
B38: d1r7_design_ppi_322_dldesign_0_cycle0_af2pred (protein)
chain: MTLEDLKRAAKAYLHGLANLAAGLGLEELAKKLREAAANVDDAKALKEGAELAKELAALSTPEAAEFAKLAAEVAKAAAKAVEAA

biological target: CD276, Q5ZPR3
Sequence (Q5ZPR3 whole entry): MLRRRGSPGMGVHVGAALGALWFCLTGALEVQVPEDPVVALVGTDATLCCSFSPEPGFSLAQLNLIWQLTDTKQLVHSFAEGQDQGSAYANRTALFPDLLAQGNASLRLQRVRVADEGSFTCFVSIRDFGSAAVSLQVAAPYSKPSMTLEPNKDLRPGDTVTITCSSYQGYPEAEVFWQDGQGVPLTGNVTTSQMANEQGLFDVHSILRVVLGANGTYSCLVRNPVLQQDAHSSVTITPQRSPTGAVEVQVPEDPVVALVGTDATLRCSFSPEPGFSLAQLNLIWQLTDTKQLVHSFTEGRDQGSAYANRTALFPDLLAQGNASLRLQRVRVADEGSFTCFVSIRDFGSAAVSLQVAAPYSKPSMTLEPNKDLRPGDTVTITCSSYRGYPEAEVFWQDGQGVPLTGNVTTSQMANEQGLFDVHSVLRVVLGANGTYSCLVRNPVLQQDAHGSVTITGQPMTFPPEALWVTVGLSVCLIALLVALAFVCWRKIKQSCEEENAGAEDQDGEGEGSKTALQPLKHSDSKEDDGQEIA

Binding in a display sort, inactive:
B1 not found
B2 not found
B3 not found
B4 not found
B5 not found
B6 not found
B7 not found
B8 not found
B9 not found
B10 not found
B11 not found
B12 not found
B13 not found
B14 not found
B15 not found
B16 not found
B17 not found
B18 not found
B19 not found
B20 not found
B21 not found
B22 not found
B23 not found
B24 not found
B25 not found
B26 not found
B27 not found
B28 not found
B29 not found
B30 not found
B31 not found
B32 not found
B33 not found
B34 not found
B35 not found
B36 not found
B37 not found
B38 not found
